NPC1 prom act: activators of NPC1 promoter. 2.4% of 320,000 active. Potency, µM (top dose mostly 9.22 µM), for inactives: at the highest dose activation, hits mostly activators. Huh7 NPC1 promoter luciferase reporter, 24 h; also: % of control where 0% means no effect; nearly all actives have a fitted effect of over 60% in size
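Stably transfected Huh7 (NPC1 promoter→luciferase), 1500 cells/well in Opti-MEM + 10% FBS, 2 h settle, then compound 24 h at 37 °C. Luminescence after 10 min with Amplite reagent.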
SMN2 splice enh: enhancers of SMN2 splice variant expression | HEK293 SMN2-luciferase splicing reporter, luminescence, 30-36 h | 2.8% of 210,000 active | Potency, µM (titrated, usually from 46.1 µM), for the others: at the top dose activity change, positive = activation, most hits filed as activators; also: % of control where 0% means no effect; nearly all actives have a fitted effect of over 55% in size
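HEK293 cells carry an SMN2 […]–luciferase reporter in which exon 7 inclusion puts luciferase in frame. Cells were plated 10-12 h before compound addition, then incubated 30-36 h at 37C. ONE-Glo luminescence was read; sodium butyrate at 4.5 mM final served as control.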
ELG1 DNA repair: blocks ELG1-dependent DNA repair in HEK293T cells; HEK293T ELG1-luciferase reporter, luminescence, 16 h; DNA damage induced by 5-fluorouridine; Potency, µM (series often up to 46.1 µM), inactives show at the highest dose activity change, negative = inhibition, actives largely listed as inhibitors; 2.3% of 330,000 active; also: % is scaled to controls: 0 for no effect and ±100 for the full control effect; nearly all actives have a fitted effect of over 55% in size
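Quantitative HTS, concentration-response format. 2,000 cells/well co-treated with 5-fluorouridine and compound, 16 hr in 5% CO2 at 37 °C; ONE-Glo luminescence read after 30 min.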
ELG1 genotoxic: genotoxicity induction in ELG1-luciferase HEK293T cells; HEK293T ELG1-luciferase reporter, luminescence, 16 h; Potency, µM (titrated, usually from 46 µM), inactives show top-dose activity change, positive = activation, usual class: activators; 1.3% of 330,000 active; also: % of control where 0% means no effect; nearly all actives have a fitted effect of over 60% in size
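Screening used a luciferase reporter fused to human ELG1 in HEK293T cells. Luminescence was read on a CCD plate imager after 16 hr exposure and 30 min ONE-Glo incubation.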
FLuc counter: counter-screen for miR-21 project: firefly luciferase inhibitors or activators; purified FLuc, Km substrates, luminescence inhibition; AID 588342; P08659; Potency, µM (titrated, usually from 57.5 µM), without a hit: top-dose activity change, negative = inhibition, actives largely listed as inhibitors; 6.9% of 360,000 active;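 also: plate controls were vehicle for no effect and reference inhibitor for full effect; nearly all actives have a fitted effect of over 55% in size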
Target sequence (P08659 whole entry, looked up): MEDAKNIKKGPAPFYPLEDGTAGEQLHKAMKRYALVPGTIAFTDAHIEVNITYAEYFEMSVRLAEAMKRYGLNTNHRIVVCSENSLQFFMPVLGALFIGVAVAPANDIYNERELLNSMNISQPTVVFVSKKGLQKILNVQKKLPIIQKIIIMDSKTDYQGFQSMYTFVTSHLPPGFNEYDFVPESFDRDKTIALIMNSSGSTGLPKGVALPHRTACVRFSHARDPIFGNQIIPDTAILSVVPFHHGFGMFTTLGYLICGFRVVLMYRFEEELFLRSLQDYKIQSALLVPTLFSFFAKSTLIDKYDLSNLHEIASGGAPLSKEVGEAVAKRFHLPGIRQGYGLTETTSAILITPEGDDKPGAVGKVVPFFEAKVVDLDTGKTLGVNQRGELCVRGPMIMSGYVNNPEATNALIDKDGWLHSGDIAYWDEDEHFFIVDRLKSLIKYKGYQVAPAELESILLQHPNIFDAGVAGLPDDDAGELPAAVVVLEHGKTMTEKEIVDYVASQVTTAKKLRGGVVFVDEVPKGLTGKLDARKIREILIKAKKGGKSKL
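Purified P. pyralis luciferase (10nM final) with 10uM D-luciferin and 10uM ATP (Km levels) in 50mM Tris acetate pH 7.5, 10mM Mg acetate, 0.01% Tween-20, 0.05% BSA; qHTS 6-point titration, ~60 µM downward; luminescence read.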
Rab9 promoter act: activators of Rab9 promoter; AID 485297; 2.8% of 320,000 active; Potency, µM (top dose mostly 9.22 µM), for the others: top-dose activation, negative = inhibition, most hits filed as activators; Huh7 Rab9 promoter-luciferase reporter, luminescence, 24 h; also: % of control where 0% means no effect; nearly all actives have a fitted effect of over 60% in size
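Quantitative HTS format; Huh7 Rab9-luciferase reporter cells (1500/well) receive compound 2 h post-plating, incubate 24 h at 37 °C, then get luciferase reagent for 10 min before luminescence reading.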
Active calls of the source: *; ? = inconclusive; . = not tested or not shown; [ ] = dose if it differs, or a comment. Only some compounds are listed: those with a hit (about 9.2% of all), similar ones and a draw of the others. Calls follow the shape of the dose curve; as a rule, active = well fitted curve in the direction sought with a large enough effect; inconclusive = small, poorly fitted or top-dose-only effect, or another doubt; inactive = no such curve, though single readings can be large; an effect the other way counts as inactive or inconclusive. Potency is read from the fitted curve at half-maximal effect.

SMILES | NPC1 prom act | SMN2 splice enh | ELG1 DNA repair | ELG1 genotoxic | FLuc counter | Rab9 promoter act
O=C(N/N=C/c1ccnc2ccccc12)c1ccccc1O | 15% | . | ? | 15% | 11µM* | 8%
CN(CCO)c1c2c(nc3cc(-c4cccc(F)c4)nn13)CCCC2 | 3.5µM* | 23% | ? | ? | 24µM* | 3.5µM*
COc1ccc(NC(=O)c2ccccc2)c([N+](=O)[O-])c1 | ? | ? | ? | ? | ? | 2.8µM*
CC(=O)N(/N=C1\Sc2ccccc2C1=O)c1ccc(C)cc1C | ? | -68% | ? | 15µM* | 17µM* | 23%
O=C(CCCN1C(=O)/C(=C/c2cccs2)SC1=S)Nc1ccc(O)c(C(=O)O)c1 | -1% | . | 6% | 0% | ? | -3%
CCc1ccc(-c2cc(C(=O)N/N=C/c3ccccn3)[nH]n2)cc1 | 8% | -33% | 19% | -5% | 7.6µM* | 12%
COc1cc(C2CC(=O)c3c([nH]c(C(=O)OC4CCCCC4)c3C)C2)cc(OC)c1OC (stereo not given) | . | . | . | . | 1% | .
C/C(=N\NC(=O)c1c[nH]c2ccccc12)c1ccc(C)o1 | 10% | 3% | ? | 17% | ? | 24%
O=C(Nc1ccncc1)C1CCN(S(=O)(=O)c2cccs2)CC1 | -3% | -14% | -11% | -4% | -3% | 1%
CCCNC(=O)c1oc2ccc3c(c2c1C)C(=O)CC(C)(C)O3 | 1.8µM* | 13µM* | ? | ? | 2.4µM* | 1.8µM*
COc1ccc(-n2c(-c3ccco3)nc3c(cnn3-c3ccccc3Cl)c2=O)cc1 | . | -8% | . | . | -8% | .
CCN(CC)S(=O)(=O)c1cc(C)ccc1NC(=S)Nc1cccnc1 | -5% | -56% | ? | -10% | -7% | -20%
O=c1c2ccccc2nc(/C=C/c2ccc([N+](=O)[O-])cc2)n1CCCO | -4% | -7% | 18µM* | -6% | -1% | -1%
Cc1cc(/C=C2\NC(=S)N(C)C2=O)ccc1N1CCCC1 | ? | . | 2% | ? | 7.6µM* | 3.5µM*
CCCCCN1C(C(=O)c2ccccc2)=C(NC(=O)c2ccccc2Cl)c2ccccc2S1(=O)=O | . | -86% | . | . | 1% | .
CC(=Nc1ccccc1C(F)(F)F)c1ccncc1 | 3% | . | 10% | 3% | -1% | -3%
CCCCOCCCNc1ncnc2c1[nH]c1ccccc12 | -11% | -83% | ? | -13% | ? | -22%
O=C(C[n+]1cc(-c2ccc(F)cc2)n2c1CCC2)c1cccs1 | 3.2µM* | . | ? | ? | 2.4µM* | 2.5µM*
Cc1ccc(-c2nc(-c3ccccc3)no2)c(Cl)c1 | 2.8µM* | -30% | ? | 0.26µM* | 0.085µM* | 4µM*
Cc1nc(SCCOc2ccccc2F)[nH]c(=O)c1Cc1ccccc1 | -3% | -3% | 5% | 3% | -13% | -4%
Cc1ccc(N/N=C2\CCS(=O)(=O)c3sccc32)cc1 | 5% | -2% | 0% | 10% | 17µM* | -1%
O=C(CSc1ccc2ccccc2n1)c1ccc2c(c1)OCO2 | 16% | -42% | ? | 21µM* | ? | 16%
N#C/C(=C/c1ccc(N2CCOCC2)o1)c1ccc(Br)cc1 | ? | ? | ? | 7% | 8.5µM* | ?
Cc1cccc(NC2=C(NCCO)C(=O)c3ccccc3C2=O)c1 | 12% | -19% | 13% | -1% | -19% | 11%
O=C(Nc1ccc2c(c1)OCCO2)c1cccc(Br)c1 | 1.3µM* | . | ? | 2.6µM* | 1.1µM* | 1.4µM*
COc1ccc(-c2c(C)nc3c(-c4ccsc4)cnn3c2N)cc1 | 0.32µM* | . | ? | 1.8µM* | 0.6µM* | 0.25µM*
C=CCn1c(SCC(=O)NC2CCCCC2)nnc1-c1sc(N)nc1C | 0% | -1% | 4% | 1% | 2% | -1%

Source: PubChem BioAssay (National Center for Advancing Translational Sciences (NCATS))
